These results are taken from paper PMC7862700, “An all-to-all approach to the identification of sequence-specific readers for epigenetic DNA modifications on cytosine”.

Assay in all cases: DAPPL (digital affinity profiling via proximity ligation, sequencing); 10 mM Tris-HCl pH 7.5, 50 mM NaCl, 1 mM DTT, 4% glycerol, room temperature, 30 min; GST-TFs on glutathione beads, 16-mer random dsDNA library, 0.1% formaldehyde crosslink after washing; high values mean tight binding
The target of one assay is SPIB (Homo sapiens, UniProt Q01892 1-262). Conditions: protein: recombinant; tags: N-terminal GST; dsDNA, one strand shown. The method in brief:
(§1)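 Human transcription factors were made in yeast as GST fusions, captured on glutathione beads and barcoded with DNA. With a tag-only sample included, the pool was incubated with 200 nmole of a random double-stranded 16-mer DNA library in Tris/NaCl/DTT/glycerol buffer at room temperature for 30 min, then crosslinked with 0.1% formaldehyde after washing, ligated by proximity, amplified and sequenced. For binding signal, each hexamer's read frequency for a factor is divided by its frequency for the tag-only sample.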

In a further assay the target is T1, ELK3 (Homo sapiens, UniProt P41970 1-407).
T1 sequence: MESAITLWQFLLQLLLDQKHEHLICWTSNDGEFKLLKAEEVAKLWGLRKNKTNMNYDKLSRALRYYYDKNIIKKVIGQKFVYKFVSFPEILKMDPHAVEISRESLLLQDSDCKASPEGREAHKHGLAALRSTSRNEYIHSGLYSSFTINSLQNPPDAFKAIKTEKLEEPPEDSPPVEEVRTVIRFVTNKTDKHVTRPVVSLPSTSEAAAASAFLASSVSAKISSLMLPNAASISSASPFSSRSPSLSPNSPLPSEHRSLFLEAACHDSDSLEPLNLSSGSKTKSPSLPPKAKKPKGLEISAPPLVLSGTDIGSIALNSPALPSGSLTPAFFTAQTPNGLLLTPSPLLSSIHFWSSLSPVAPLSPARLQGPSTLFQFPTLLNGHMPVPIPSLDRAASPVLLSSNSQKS
Conditions: protein: recombinant; tags: N-terminal GST; dsDNA, one strand shown. The method in brief: as §1

The target of a further assay is HSF1 (Homo sapiens, UniProt Q00613 1-529). Conditions: protein: recombinant; tags: N-terminal GST; chain copies: 3; dsDNA, one strand shown. The gist of the method:
as §1

A further assay addresses T2, ELK4 (Homo sapiens, UniProt P28324-2 1-405).
T2 sequence: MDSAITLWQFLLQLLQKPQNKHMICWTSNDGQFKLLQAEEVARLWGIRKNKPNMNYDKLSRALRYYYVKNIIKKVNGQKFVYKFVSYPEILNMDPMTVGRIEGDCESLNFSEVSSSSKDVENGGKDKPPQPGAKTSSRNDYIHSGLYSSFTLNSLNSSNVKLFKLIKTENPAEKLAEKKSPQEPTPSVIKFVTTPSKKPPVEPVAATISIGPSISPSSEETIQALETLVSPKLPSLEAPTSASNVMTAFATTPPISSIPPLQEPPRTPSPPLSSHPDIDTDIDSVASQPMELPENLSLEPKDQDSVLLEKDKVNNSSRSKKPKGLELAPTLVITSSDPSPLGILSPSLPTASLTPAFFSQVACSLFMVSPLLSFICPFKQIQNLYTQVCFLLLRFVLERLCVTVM
To be noted: protein: recombinant; tags: N-terminal GST; dsDNA, one strand shown. The method in brief: as §1

The next assay deals with T3, ETV2 (Homo sapiens, UniProt O00321 1-342).
T3 sequence: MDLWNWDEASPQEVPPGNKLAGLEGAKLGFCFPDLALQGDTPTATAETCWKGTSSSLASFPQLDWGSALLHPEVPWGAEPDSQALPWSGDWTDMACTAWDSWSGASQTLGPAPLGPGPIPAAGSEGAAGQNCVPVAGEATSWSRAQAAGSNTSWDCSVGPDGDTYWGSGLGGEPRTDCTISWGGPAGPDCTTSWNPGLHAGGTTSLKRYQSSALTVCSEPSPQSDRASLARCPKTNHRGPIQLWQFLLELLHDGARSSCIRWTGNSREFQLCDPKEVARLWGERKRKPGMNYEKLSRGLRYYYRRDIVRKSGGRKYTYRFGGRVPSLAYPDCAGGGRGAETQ
To be noted: protein: recombinant; tags: N-terminal GST; dsDNA, one strand shown. The method in brief: as §1

Another assay deals with T4, ETV3L (Homo sapiens, UniProt Q6ZN32 1-361).
T4 sequence: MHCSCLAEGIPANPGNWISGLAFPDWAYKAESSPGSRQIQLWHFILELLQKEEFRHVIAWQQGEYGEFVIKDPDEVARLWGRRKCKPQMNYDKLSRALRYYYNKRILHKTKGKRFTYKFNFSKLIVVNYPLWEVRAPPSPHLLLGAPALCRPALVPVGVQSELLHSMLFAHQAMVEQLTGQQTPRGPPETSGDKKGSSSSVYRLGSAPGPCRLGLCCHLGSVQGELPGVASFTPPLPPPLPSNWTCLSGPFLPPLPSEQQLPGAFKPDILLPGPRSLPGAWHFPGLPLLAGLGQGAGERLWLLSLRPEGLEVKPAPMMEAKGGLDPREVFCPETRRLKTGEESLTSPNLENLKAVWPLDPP
Conditions: protein: recombinant; tags: N-terminal GST; dsDNA, one strand shown. The gist of the method: as §1

In a further assay the target is T5, ETS2 (Homo sapiens, UniProt P15036 1-469).
T5 sequence: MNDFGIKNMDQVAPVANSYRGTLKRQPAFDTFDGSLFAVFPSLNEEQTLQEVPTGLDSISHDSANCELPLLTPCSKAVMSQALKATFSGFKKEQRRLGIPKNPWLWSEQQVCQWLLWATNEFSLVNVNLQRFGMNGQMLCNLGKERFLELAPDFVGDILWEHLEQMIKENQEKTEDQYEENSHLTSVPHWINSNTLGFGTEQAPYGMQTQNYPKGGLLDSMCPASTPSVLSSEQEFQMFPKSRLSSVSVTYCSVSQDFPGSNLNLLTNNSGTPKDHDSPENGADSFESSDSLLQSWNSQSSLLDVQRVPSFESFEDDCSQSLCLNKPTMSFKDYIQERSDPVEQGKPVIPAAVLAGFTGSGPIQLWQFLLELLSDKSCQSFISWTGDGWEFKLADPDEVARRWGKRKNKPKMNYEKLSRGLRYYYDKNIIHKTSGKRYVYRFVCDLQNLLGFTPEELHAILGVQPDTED
Conditions: protein: recombinant; tags: N-terminal GST; dsDNA, one strand shown. The method in brief:
as §1

A further assay concerns the target T6, GABPA (Homo sapiens, UniProt Q06546 1-454).
T6 sequence: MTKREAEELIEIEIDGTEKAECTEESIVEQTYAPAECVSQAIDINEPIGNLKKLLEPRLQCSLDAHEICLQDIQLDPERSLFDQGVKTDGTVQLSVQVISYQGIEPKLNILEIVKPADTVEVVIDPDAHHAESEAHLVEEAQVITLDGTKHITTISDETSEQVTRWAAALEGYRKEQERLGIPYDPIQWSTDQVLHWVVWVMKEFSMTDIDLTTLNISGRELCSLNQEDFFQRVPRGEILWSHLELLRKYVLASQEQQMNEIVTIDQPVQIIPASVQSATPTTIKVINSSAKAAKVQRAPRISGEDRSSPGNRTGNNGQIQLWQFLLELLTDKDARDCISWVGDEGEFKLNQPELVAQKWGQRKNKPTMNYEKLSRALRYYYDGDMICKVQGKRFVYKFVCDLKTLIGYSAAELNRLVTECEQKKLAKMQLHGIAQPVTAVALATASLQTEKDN
Conditions: protein: recombinant; tags: N-terminal GST; dsDNA, one strand shown. The gist of the method:
as §1

For a further assay, the target named is T7, ERG (Homo sapiens, UniProt P11308 1-479).
T7 sequence: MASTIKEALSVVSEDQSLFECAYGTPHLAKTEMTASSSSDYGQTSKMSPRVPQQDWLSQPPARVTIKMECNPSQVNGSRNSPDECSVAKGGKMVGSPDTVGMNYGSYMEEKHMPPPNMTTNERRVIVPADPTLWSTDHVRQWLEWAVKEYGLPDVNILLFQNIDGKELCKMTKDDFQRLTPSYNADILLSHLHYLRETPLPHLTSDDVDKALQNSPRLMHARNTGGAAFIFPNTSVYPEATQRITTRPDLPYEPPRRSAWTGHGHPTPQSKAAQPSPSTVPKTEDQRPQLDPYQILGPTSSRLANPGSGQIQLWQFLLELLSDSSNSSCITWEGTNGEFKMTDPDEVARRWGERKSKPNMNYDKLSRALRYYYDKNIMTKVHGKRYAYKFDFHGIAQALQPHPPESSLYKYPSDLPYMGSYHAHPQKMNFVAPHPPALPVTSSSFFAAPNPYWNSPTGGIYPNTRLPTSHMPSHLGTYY
To be noted: protein: recombinant; tags: N-terminal GST; dsDNA, one strand shown. The method in brief:
as §1

Another assay has as its target T8, FEV (Homo sapiens, UniProt Q99581 1-238).
T8 sequence: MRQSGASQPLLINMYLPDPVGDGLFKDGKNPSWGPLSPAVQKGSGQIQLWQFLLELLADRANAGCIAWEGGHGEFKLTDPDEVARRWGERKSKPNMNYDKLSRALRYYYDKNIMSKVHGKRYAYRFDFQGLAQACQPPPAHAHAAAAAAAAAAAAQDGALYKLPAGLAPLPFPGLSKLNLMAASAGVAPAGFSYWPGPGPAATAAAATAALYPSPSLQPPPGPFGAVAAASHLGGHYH
To be noted: protein: recombinant; tags: N-terminal GST; dsDNA, one strand shown. The gist of the method: as §1

Another assay has as its target T9, SPIC (Homo sapiens, UniProt Q8N5J4 1-248).
T9 sequence: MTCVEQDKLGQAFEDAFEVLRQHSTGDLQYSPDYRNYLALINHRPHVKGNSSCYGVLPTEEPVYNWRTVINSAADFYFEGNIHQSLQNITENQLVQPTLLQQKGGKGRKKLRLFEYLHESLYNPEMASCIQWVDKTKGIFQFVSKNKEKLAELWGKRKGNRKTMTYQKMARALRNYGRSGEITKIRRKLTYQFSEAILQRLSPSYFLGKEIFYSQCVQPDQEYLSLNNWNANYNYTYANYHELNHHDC
Conditions: protein: recombinant; tags: N-terminal GST; dsDNA, one strand shown. The method in brief:
as §1

A further assay has as its target CRX (Homo sapiens, UniProt O43186 1-299). Conditions: protein: recombinant; tags: N-terminal GST; dsDNA, one strand shown. The gist of the method: as §1
The target in a further assay is ETV1 (Homo sapiens, UniProt P50549 1-477). Conditions: protein: recombinant; tags: N-terminal GST; dsDNA, one strand shown. The method in brief: as §1
A further assay concerns the target T10, ERF (Homo sapiens, UniProt P50548 1-548).
T10 sequence: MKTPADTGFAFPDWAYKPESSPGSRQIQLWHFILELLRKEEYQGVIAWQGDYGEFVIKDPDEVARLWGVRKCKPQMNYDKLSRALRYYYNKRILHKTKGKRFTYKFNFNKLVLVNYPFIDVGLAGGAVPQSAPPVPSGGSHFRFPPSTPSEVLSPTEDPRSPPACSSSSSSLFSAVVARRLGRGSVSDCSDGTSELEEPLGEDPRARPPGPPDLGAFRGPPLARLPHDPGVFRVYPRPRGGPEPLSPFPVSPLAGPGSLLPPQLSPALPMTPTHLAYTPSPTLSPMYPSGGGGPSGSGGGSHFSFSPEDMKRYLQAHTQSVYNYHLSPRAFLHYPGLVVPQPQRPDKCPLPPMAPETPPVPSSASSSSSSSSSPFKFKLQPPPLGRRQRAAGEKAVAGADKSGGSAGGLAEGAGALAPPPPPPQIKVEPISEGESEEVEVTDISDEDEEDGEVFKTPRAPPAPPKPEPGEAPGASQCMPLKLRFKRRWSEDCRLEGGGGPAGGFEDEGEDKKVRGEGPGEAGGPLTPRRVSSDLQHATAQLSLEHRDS
Conditions: protein: recombinant; tags: N-terminal GST; dsDNA, one strand shown. The gist of the method: as §1

Another assay has as its target T11, ETV7 (Homo sapiens, UniProt Q9Y603 1-341).
T11 sequence: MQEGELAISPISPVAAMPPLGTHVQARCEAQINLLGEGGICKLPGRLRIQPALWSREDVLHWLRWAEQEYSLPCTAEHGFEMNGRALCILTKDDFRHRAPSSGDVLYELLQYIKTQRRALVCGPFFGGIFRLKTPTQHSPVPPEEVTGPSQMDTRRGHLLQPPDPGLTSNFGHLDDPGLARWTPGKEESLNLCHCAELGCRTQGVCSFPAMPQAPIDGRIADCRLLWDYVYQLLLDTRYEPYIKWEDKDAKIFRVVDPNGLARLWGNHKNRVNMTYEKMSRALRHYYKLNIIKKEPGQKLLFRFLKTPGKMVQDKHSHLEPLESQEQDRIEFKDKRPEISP
To be noted: protein: recombinant; tags: N-terminal GST; dsDNA, one strand shown. The method in brief:
as §1

Chain of HSF1 (Q00613 whole entry): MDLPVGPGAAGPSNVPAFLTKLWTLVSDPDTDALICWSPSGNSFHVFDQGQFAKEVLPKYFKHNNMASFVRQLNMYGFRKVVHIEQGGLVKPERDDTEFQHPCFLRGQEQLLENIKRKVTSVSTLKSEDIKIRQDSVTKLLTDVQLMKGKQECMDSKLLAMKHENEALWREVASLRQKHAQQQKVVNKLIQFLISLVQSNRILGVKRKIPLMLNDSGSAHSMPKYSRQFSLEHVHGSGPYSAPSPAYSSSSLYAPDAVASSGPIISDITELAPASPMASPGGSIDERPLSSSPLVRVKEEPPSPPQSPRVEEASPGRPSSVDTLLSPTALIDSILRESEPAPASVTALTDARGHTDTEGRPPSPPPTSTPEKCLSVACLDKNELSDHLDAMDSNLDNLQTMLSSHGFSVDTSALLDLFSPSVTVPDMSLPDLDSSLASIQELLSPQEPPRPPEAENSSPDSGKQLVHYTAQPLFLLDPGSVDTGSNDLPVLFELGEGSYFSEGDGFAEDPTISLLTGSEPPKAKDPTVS
Chain of ETV1 (P50549 whole entry): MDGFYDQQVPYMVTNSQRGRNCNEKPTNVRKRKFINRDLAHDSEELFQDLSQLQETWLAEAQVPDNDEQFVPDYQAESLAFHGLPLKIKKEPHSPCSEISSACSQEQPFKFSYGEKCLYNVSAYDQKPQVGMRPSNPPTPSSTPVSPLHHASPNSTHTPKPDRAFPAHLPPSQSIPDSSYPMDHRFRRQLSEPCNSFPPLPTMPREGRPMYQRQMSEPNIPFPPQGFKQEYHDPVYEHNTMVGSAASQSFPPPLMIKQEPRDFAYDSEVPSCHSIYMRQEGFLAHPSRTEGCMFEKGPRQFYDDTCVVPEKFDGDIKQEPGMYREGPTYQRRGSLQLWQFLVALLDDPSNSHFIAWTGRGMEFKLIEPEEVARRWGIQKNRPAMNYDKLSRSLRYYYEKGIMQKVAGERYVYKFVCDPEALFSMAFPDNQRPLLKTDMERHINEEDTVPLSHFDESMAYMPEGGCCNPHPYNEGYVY
Chain of SPIB (Q01892 whole entry, the tested form may be a part): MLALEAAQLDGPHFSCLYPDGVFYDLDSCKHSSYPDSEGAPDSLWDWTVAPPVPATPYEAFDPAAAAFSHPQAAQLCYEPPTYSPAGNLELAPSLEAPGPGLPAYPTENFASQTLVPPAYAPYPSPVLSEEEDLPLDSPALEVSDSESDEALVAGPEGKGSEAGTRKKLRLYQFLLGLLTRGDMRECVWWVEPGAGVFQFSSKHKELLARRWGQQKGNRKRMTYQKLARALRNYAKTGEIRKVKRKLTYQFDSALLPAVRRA
Chain of CRX (O43186 whole entry): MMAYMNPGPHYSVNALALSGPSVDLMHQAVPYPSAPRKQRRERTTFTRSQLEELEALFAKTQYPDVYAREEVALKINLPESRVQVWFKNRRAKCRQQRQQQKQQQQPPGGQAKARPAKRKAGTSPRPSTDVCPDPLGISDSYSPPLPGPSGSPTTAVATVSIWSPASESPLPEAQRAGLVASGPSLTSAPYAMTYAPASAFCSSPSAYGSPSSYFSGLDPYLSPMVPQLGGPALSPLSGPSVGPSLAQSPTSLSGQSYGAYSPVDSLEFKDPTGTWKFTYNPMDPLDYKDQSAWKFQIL

As to GCCTGG, the binding signal was 1.04 fold enrichment (6-mer frequency, TF over GST control) with SPIB; 1.01 fold enrichment (6-mer frequency, TF over GST control) with ELK3; 1.05 fold enrichment (6-mer frequency, TF over GST control) with HSF1; 1.08 fold enrichment (6-mer frequency, TF over GST control) with ELK4; 1.19 fold enrichment (6-mer frequency, TF over GST control) in the assay with ETV2; 1 fold enrichment (6-mer frequency, TF over GST control) with ETV3L. Moreover, the binding signal with ETS2 was 1.02 fold enrichment (6-mer frequency, TF over GST control).

For TTAGGC, the binding signal with GABPA is 1.02 fold enrichment (6-mer frequency, TF over GST control); with ERG, 1.03 fold enrichment (6-mer frequency, TF over GST control); in the assay with FEV it was 1 fold enrichment (6-mer frequency, TF over GST control); with HSF1, 1.37 fold enrichment (6-mer frequency, TF over GST control); with SPIC, 1.08 fold enrichment (6-mer frequency, TF over GST control); with CRX, 2.06 fold enrichment (6-mer frequency, TF over GST control). Besides, the binding signal with ETV1 was 1.03 fold enrichment (6-mer frequency, TF over GST control); with ERF it was 1.02 fold enrichment (6-mer frequency, TF over GST control); in the assay with ETV3L it was 1.01 fold enrichment (6-mer frequency, TF over GST control); with ETS2, 1.01 fold enrichment (6-mer frequency, TF over GST control); in the assay with ETV7 it was 1.16 fold enrichment (6-mer frequency, TF over GST control).
